The values that follow come from PubChem BioAssay AID2496 (Sanford-Burnham Center for Chemical Genomics, 2010).

Activity calls are given as the source filed them. Rule as the data show it: active = IC50 below about 40 µM; inactive = the rest. Bounds are passed on as bounds.

For orientation: IC50 means the concentration at which inhibition is half-maximal.

The nature of the test: compound optical interference in time-resolved FRET – biochemical, fluorescence ratio, artefact control, SAR follow-up (AID 2496). As to conditions: HTRF spectral interference counter-screen.
In the case of `CCCc1ccc(/C=C2\C(=O)c3ccccc3C(O)=C2C(=O)OCC)cc1`, the IC50 was > 50 µM (inactive).

Regarding `CC(/C=C/c1ccco1)=NNC(=O)c1cc(C)[nH]n1`, the IC50 was > 50 µM (inactive).

Turning to `Nc1ccc(-c2nc3c(Cl)c(N)ccc3[nH]2)cc1`, the IC50 is 5.59 µM (active).

Regarding `CCNC(=O)COC(=O)c1cc(-c2ccco2)nc2ccccc12`, the IC50 was > 50 µM (inactive).

Consider `CC(=O)NS(=O)(=O)c1ccc(NC(=O)/C=C/c2ccc(C)o2)cc1`, for which the IC50 was > 50 µM (inactive).

For the compound `COc1ccc(CCNC(=O)c2cc(-c3ccco3)nc3ccccc23)cc1`, the IC50 is 15 µM (active).

With `CC(/C=C/c1ccco1)=NNC(=O)c1cccnc1`, the IC50 was > 50 µM (inactive).

As to `O=C(NN=Cc1ccc(F)cc1)c1cc(-c2ccco2)nc2ccccc12`, the IC50 is > 50 µM (inactive).

Regarding `CCOC(=O)c1sc2nc(-c3ccco3)c3c(c2c1N)CC(C)(C)OC3`, the IC50 was > 50 µM (inactive).

`CC(=O)Oc1ccc(N2C(=O)C3C(C2=O)C2(C)C=CC3(C)O2)cc1` (configuration not stated): the concentration for half-maximal inhibition (IC50) was 2.86 µM (active).

For the compound `CCCCc1ccc(/C=C2\C(=O)c3ccccc3C(O)=C2C(=O)OCC)cc1`, the IC50 is 4.14 µM (active).

As for `Cc1ccc(S(=O)(=O)N(C)C)cc1NC(=O)c1cc(-c2ccco2)nc2ccccc12`, the IC50 is > 50 µM (inactive).

Regarding `COc1ccc(NC(=O)c2cc(-c3ccco3)nc3ccccc23)cc1S(=O)(=O)N1CCOCC1`, the IC50 was 37.2 µM (active).

With `O=C(CSc1ccc(Cl)cc1)Nc1cccc(-c2nc3ccccc3[nH]2)c1`, the 50% inhibitory concentration (IC50) is 12.8 µM (active).

For the compound `CCN(CC)C(=O)COC(=O)c1cc(-c2ccco2)nc2ccccc12`, the IC50 was 16.4 µM (active).

`CCOC(=O)N1CCN(C(=O)c2ccc3nc(-c4ccco4)c(-c4ccco4)nc3c2)CC1`: the IC50 is 6.55 µM (active).

In the case of `Cc1ccc(/C=C/C(=O)NCc2ccc(S(N)(=O)=O)cc2)o1`, the IC50 was > 50 µM (inactive).

As for `CNc1nc(-c2ccccc2)[n+](-c2ccc(C)cc2)s1`, the IC50 was > 50 µM (inactive).

`O=C(COC(=O)c1c2c(nc3ccccc13)/C(=C/c1ccco1)CC2)NC1CCCC1`: the concentration for half-maximal inhibition (IC50) is 4.42 µM (active).

Consider `O=C(NC1CCCC1)c1ccc2nc(-c3ccco3)c(-c3ccco3)nc2c1`, for which the IC50 is > 50 µM (inactive).

As for `Cc1ccc(/C=C/C(=O)N2CCN(c3ncccn3)CC2)o1`, the IC50 was > 50 µM (inactive).

With `Nc1c(C(=O)NC2CC2)sc2nc3c(c(-c4ccco4)c12)CC/C3=C/c1ccco1`, the concentration for half-maximal inhibition (IC50) is 2.98 µM (active).

Regarding `CCN(CC)CCNC(=O)c1cc(-c2ccco2)nc2ccccc12`, the IC50 was 19.8 µM (active).

Turning to `Nc1ncnc2oc(-c3ccco3)c(-c3ccco3)c12`, the IC50 is > 50 µM (inactive).

For `CN(CCC#N)C(=O)COC(=O)c1c2c(nc3ccccc13)/C(=C/c1ccco1)CC2`, the IC50 was 8.9 µM (active).

As for `O=C(Nc1ccc2nc(-c3ccco3)c(-c3ccco3)nc2c1)N1CCOCC1`, the IC50 was 7.32 µM (active).

Turning to `CN(C(=O)COC(=O)c1cc(-c2ccco2)nc2ccccc12)C1CCS(=O)(=O)C1` (configuration not stated), the half-maximal inhibitory concentration (IC50) is 26.6 µM (active).
